Laboratory results published in PubChem BioAssay (Tox21).
Inconclusive results are not listed. A call without a number means that no potency is given here. Calls of active or inactive are those of the source. Calls come from the whole dose curve; as a rule, active = well fitted cell-killing curve with a large enough effect in the repeat runs; inconclusive = weak or mixed curves, or effect the other way; inactive = flat fitted curve, though single readings scatter.

assay: qHTS assay to identify small molecule antagonists of the androgen receptor (AR) signaling pathway using the MDA cell line in the presence of 0.5 nM R1881 - cell viability counter screen (AID 1259242); details: MDA-kb2 viability, CellTiter-Fluor protease fluorescence, 16 h; series mostly up to 92.4 µM; note: nearly all actives have a fitted effect of over 45% in size
Text: U.S. Tox21 Program National Center for Advancing Translational Sciences [NCATS] NIH Chemical Genomics Center [NCGC] U.S. Environmental Protection Agency [EPA] National Institutes of Environmental Health Sciences [NIEHS] National Toxicology Program [NTP] U.S. Food and Drug Administration [FDA] Tox21 Assay Overview: Androgen receptor (AR) is an important member of the nuclear receptor family. Its signaling plays a critical role in AR-dependent prostate cancer and other androgen related diseases. Considerable attention has been given in the past decades to develop methods to study and screen for the environmental chemicals that have the potential to interfere with metabolic homeostasis, reproduction, developmental and behavioral functions. Therefore AR binding assay for screening androgen antagonists can be used to identify potential endocrine disruptors. MDA-kb2 cells (from ATCC, deposited by Wilson et al.) were used to screen for AR inhibitors against Tox21 compound libraries. These cells are human breast carcinoma cells that were stably transfected with a luciferase reporter gene under control of the MMTV promoter that contains response elements for both androgen receptor (AR) and glucocorticoid receptor (GR). The current screening for identification of AR inhibitors against Tox21 libraries used lower concentration of (0.5 nM) R1881 as a stimulator. The cytotoxicity of the Tox21 compound libraries against MDA-kb2 cell line was tested by measuring live-cell protease activity using CellTiter-Fluor assay in the same wells.
Tox21 Assay Protocol Summary: MDA-kb2 cells (cells cultured without CO2) were dispensed at 3,000 cells/well in 4 uL of culture medium into white wall/solid-bottom 1536-well plates (Corning Life Sciences, Corning, NY) using a Multidrop Combi (ThermoFisher Scientific, Waltham, MA) dispenser. After the assay plates were incubated at a 37C and 0% CO2 for 5 hr, 23 nL of compounds dissolved in DMSO, positive controls or DMSO only was transferred to the assay plate by a Pintool station (Kalypsys, San Diego, CA). The transfer of compounds was followed by the addition of 1 uL of 0.5 nM (final concentration) agonist (R1881)/culture medium using a Flying Reagent Dispenser (FRD, Aurora Discovery, San Diego, CA). The plates were incubated at 37C and 0% CO2 for 16 hr. For cytotoxicity assay, 1 uL of CellTiter-Fluor reagent (Promega Corporation, Madison, WI) was added to each well using the FRD and after 30 min incubation at 37C and 0% CO2, The fluorescence intensity was measured using ViewLux plate reader (PerkinElmer, Shelton, CT).
Potency is the fitted concentration of half-maximal effect.

| SMILES | Potency |
| --- | --- |
| CCc1ccc(C(=O)NN(C(=O)c2cc(C)cc(C)c2)C(C)(C)C)cc1 | inactive |
| CC(C)O.CC(C)O.OCCN(CCO)CCO.OCCN(CCO)CCO.[Ti] | inactive |
| BrCCCCBr | inactive |
| CN1C(=O)NC(=O)C(C)(C2=CCCCC2)C1=O (stereo not given) | inactive |
| Clc1cc(Cl)c(Cl)c(Cl)c1 | inactive |
| IC(I)=C(I)I | 61.1 µM (active) |
| O=[Se]=O | 12.1 µM (active) |
| CC1(C)[C@H](C=C(Cl)Cl)[C@@H]1C(=O)O[C@@H](C#N)c1cccc(Oc2ccccc2)c1 | inactive |
| CN(N=O)c1ccc([N+](=O)[O-])cc1 | inactive |
| O=[N+]([O-])c1cc(C(F)(F)F)cc([N+](=O)[O-])c1Cl | inactive |
| Brc1ccc(Oc2ccccc2)cc1 | inactive |
| CC(=O)c1cc2c(cc1C)C(C)(C)C(C)CC2(C)C (stereo not given) | inactive |
| COc1cc(Cl)c(OC)cc1Cl | inactive |
| CCOS(C)(=O)=O | inactive |
| O=[N+]([O-])c1ccccc1CCl | inactive |
| CC(C)(C)C(O)C(Oc1ccc(Cl)cc1)n1cncn1 (stereo not given) | inactive |
| CCOP(=S)(Oc1ccc([N+](=O)[O-])cc1)c1ccccc1 (stereo not given) | inactive |
| CC(O)(CS(=O)(=O)c1ccc(F)cc1)C(=O)Nc1ccc(C#N)c(C(F)(F)F)c1 (stereo not given) | inactive |
| COP(=S)(Oc1cc(Cl)c(Br)cc1Cl)c1ccccc1 (stereo not given) | inactive |
| COP(=O)(OC)O/C(=C/Cl)c1cc(Cl)c(Cl)cc1Cl | inactive |

| SMILES | Potency |
| --- | --- |
| C[N+](C)(C)CCCl | inactive |
| O=S1OC[C@@H]2[C@H](CO1)[C@]1(Cl)C(Cl)=C(Cl)[C@@]2(Cl)C1(Cl)Cl (stereo not given in full) | inactive |
| CCOP(=O)(OCC)O/C(=C/Cl)c1ccc(Cl)cc1Cl | inactive |
| CC1Sc2c(C(=O)O)c(=O)c3cc(F)c(N4CCNCC4)cc3n21 (stereo not given) | inactive |
| C=C(C#N)CCC#N | inactive |
| CC(C)(Cl)[N+](=O)[O-] | inactive |
| CC1(C)CCC(Cc2ccc(Cl)cc2)C1(O)Cn1cncn1 (stereo not given) | inactive |
| CCOP(=S)(OCC)Oc1nc(Cl)c(Cl)cc1Cl | inactive |
| CCCCN(N=O)C(=N)N[N+](=O)[O-] | inactive |
| ClCc1ccccc1 | inactive |
| CCC(Cl)CCl (stereo not given) | inactive |
| CCOC(=O)CBr | inactive |
| Cl/C=C\C[N+]12CN3CN(CN(C3)C1)C2 | inactive |
| Cc1ccccc1CCl | inactive |
| COCCOCCO | inactive |
| C=CC(C)=O | inactive |
| CCCCCCC#N | inactive |
| O=C(OC1CCCCC1)c1ccccc1C(=O)OC1CCCCC1 | inactive |
| CC(C)=CCOc1c2occc2cc2ccc(=O)oc12 | inactive |
| COCC(C)N(C(=O)CCl)c1c(C)csc1C (stereo not given) | inactive |
